In all, about 1,900 compounds were measured (“excess over highest single agent (ExcessHSA) synergy score, 6x6 matrix”: median about -83, lowest 2% from about -370 on). What follows is part of a selection rich in the lowest values, with near analogues and random picks from the rest.
System: NCI-H446
Test: excess over highest single agent (ExcessHSA) synergy score, 6x6 matrix; higher = less synergy (more negative = stronger synergy)
Conditions: 72 h; CellTiter-Glo viability

SMILES	excess over highest single agent
COc1ccc2cc(-c3nc(-c4ccc([S+](C)[O-])cc4)[nH]c3-c3ccncc3)ccc2c1 (configuration not stated) + Cc1sc2c(c1C)C(c1ccc(Cl)cc1)=N[C@@H](CC(=O)OC(C)(C)C)c1nnc(C)n1-2 [NCGC00250412-19]	-100
CC(C)Oc1cc(Nc2nc(N[C@@H](C)c3ccc(F)cn3)ncc2Cl)n[nH]1 + Cc1sc2c(c1C)C(c1ccc(Cl)cc1)=N[C@@H](CC(=O)OC(C)(C)C)c1nnc(C)n1-2 [NCGC00250412-19]	-396
Cc1cc(Nc2nc(N[C@@H](C)c3ncc(F)cn3)ncc2Cl)[nH]n1 + Cc1sc2c(c1C)C(c1ccc(Cl)cc1)=N[C@@H](CC(=O)OC(C)(C)C)c1nnc(C)n1-2 [NCGC00250412-19]	-46
CCOC(=O)C1=C(O)C(=O)N(Cc2ccccc2)C1 + Cc1sc2c(c1C)C(c1ccc(Cl)cc1)=N[C@@H](CC(=O)OC(C)(C)C)c1nnc(C)n1-2 [NCGC00250412-19]	-90.7
COc1cccc2c1[C@]13CCN(CC4CC4)[C@H](C2)[C@]1(OC)CCC(=O)C3 + Cc1sc2c(c1C)C(c1ccc(Cl)cc1)=N[C@@H](CC(=O)OC(C)(C)C)c1nnc(C)n1-2 [NCGC00250412-19]	-55
N#Cc1c(N(CC(=O)O)CC(=O)O)sc(C(=O)O)c1CC(=O)O + Cc1sc2c(c1C)C(c1ccc(Cl)cc1)=N[C@@H](CC(=O)OC(C)(C)C)c1nnc(C)n1-2 [NCGC00250412-19]	-47.5
CCc1ccc(C(=O)Nc2cc(CN3CCN(C)CC3)cc(C(F)(F)F)c2)cc1C#Cc1cnc2ccnn2c1 + Cc1sc2c(c1C)C(c1ccc(Cl)cc1)=N[C@@H](CC(=O)OC(C)(C)C)c1nnc(C)n1-2 [NCGC00250412-19]	-7.02
CO[C@@H]1[C@H](N(C)C(=O)c2ccccc2)C[C@H]2O[C@]1(C)n1c3ccccc3c3c4c(c5c6ccccc6n2c5c31)C(=O)NC4 + Cc1sc2c(c1C)C(c1ccc(Cl)cc1)=N[C@@H](CC(=O)OC(C)(C)C)c1nnc(C)n1-2 [NCGC00250412-19]	-207
CNC(=O)c1ccc(-c2cnc3ncc(Cc4ccc5ncccc5c4)n3n2)cc1F + Cc1sc2c(c1C)C(c1ccc(Cl)cc1)=N[C@@H](CC(=O)OC(C)(C)C)c1nnc(C)n1-2 [NCGC00250412-19]	48.7
O=C(O)c1ccc(Nc2ncc3c(n2)-c2ccc(Cl)cc2C(c2c(F)cccc2F)=NC3)cc1 + Cc1sc2c(c1C)C(c1ccc(Cl)cc1)=N[C@@H](CC(=O)OC(C)(C)C)c1nnc(C)n1-2 [NCGC00250412-19]	-157
COc1nccc(-c2c(-c3ccc(F)cc3)ncn2C2CCNCC2)n1 + Cc1sc2c(c1C)C(c1ccc(Cl)cc1)=N[C@@H](CC(=O)OC(C)(C)C)c1nnc(C)n1-2 [NCGC00250412-19]	-55.9
O=C(NCc1ccccc1)[C@H](Cc1ccccc1)NC(=O)[C@H]1O[C@@H]1C(=O)NCCc1ccc(O)cc1 + Cc1sc2c(c1C)C(c1ccc(Cl)cc1)=N[C@@H](CC(=O)OC(C)(C)C)c1nnc(C)n1-2 [NCGC00250412-19]	-10.6
COc1cc(Oc2ccnc3cc(OC)c(OC)cc23)ccc1NC(=O)NC(C)c1nccs1 (configuration not stated) + Cc1sc2c(c1C)C(c1ccc(Cl)cc1)=N[C@@H](CC(=O)OC(C)(C)C)c1nnc(C)n1-2 [NCGC00250412-19]	-83.5
COc1c(C)cnc(Cn2cnc3c(Cl)nc(N)nc32)c1C + Cc1sc2c(c1C)C(c1ccc(Cl)cc1)=N[C@@H](CC(=O)OC(C)(C)C)c1nnc(C)n1-2 [NCGC00250412-19]	-371
OC[C@@H](O)[C@@H](O)[C@@H](O)CO + Cc1sc2c(c1C)C(c1ccc(Cl)cc1)=N[C@@H](CC(=O)OC(C)(C)C)c1nnc(C)n1-2 [NCGC00250412-19]	-189
CC(C)(N)C(=O)N[C@H](COCc1ccccc1)C(=O)N1CCC2(CC1)CN(S(C)(=O)=O)c1ccccc12 + Cc1sc2c(c1C)C(c1ccc(Cl)cc1)=N[C@@H](CC(=O)OC(C)(C)C)c1nnc(C)n1-2 [NCGC00250412-19]	-36
CCN1CCN(C(=O)Cc2ccc(Nc3ncc(F)c(Nc4ccc(C(=O)Nc5ccccc5Cl)cc4)n3)cc2)CC1 + Cc1sc2c(c1C)C(c1ccc(Cl)cc1)=N[C@@H](CC(=O)OC(C)(C)C)c1nnc(C)n1-2 [NCGC00250412-19]	-388
Cc1ccccc1C(C(=O)NC1CCCCC1)N(C(=O)CNc1ccc(C#N)cc1)c1cccc(F)c1 (configuration not stated) + Cc1sc2c(c1C)C(c1ccc(Cl)cc1)=N[C@@H](CC(=O)OC(C)(C)C)c1nnc(C)n1-2 [NCGC00250412-19]	-209
CN1c2cc(O)c(N=NC(N)=O)cc2CC1S(=O)(=O)O (configuration not stated) + Cc1sc2c(c1C)C(c1ccc(Cl)cc1)=N[C@@H](CC(=O)OC(C)(C)C)c1nnc(C)n1-2 [NCGC00250412-19]	-280

SMILES	excess over highest single agent
OC[C@H]1OC(O)C[C@@H](O)[C@@H]1O (some centres not stated) + Cc1sc2c(c1C)C(c1ccc(Cl)cc1)=N[C@@H](CC(=O)OC(C)(C)C)c1nnc(C)n1-2 [NCGC00250412-19]	-201
CO[C@@H]1[C@H](N(C)C(=O)c2ccccc2)C[C@H]2O[C@]1(C)n1c3ccccc3c3c4c(c5c6ccccc6n2c5c31)C(=O)NC4=O + Cc1sc2c(c1C)C(c1ccc(Cl)cc1)=N[C@@H](CC(=O)OC(C)(C)C)c1nnc(C)n1-2 [NCGC00250412-19]	-113
CC(C)c1ccccc1Cc1cc(C(=O)Nc2ccc(S(=O)(=O)c3ccccc3C(C)(C)C)cc2)c(O)c(O)c1O + Cc1sc2c(c1C)C(c1ccc(Cl)cc1)=N[C@@H](CC(=O)OC(C)(C)C)c1nnc(C)n1-2 [NCGC00250412-19]	-282
C=CCON=C(C[C@H]1O[C@@H]2O[C@]3(C)CC[C@@H]4[C@H](C)CC[C@@H]([C@H]1C)[C@@]24OO3)[C@H]1O[C@@H]2O[C@]3(C)CC[C@H]4[C@H](C)CC[C@@H]([C@@H]1C)[C@@]24OO3 + Cc1sc2c(c1C)C(c1ccc(Cl)cc1)=N[C@@H](CC(=O)OC(C)(C)C)c1nnc(C)n1-2 [NCGC00250412-19]	-427
Cc1ccc(NC(=O)c2ccc(CN3CCN(C)CC3)cc2)cc1Nc1nccc(-c2cccnc2)n1 + Cc1sc2c(c1C)C(c1ccc(Cl)cc1)=N[C@@H](CC(=O)OC(C)(C)C)c1nnc(C)n1-2 [NCGC00250412-19]	-176
CC(C)(O)CCc1ccc(OCc2cc(-c3cccc(OC(F)F)c3)c3ncccc3c2)cc1 + Cc1sc2c(c1C)C(c1ccc(Cl)cc1)=N[C@@H](CC(=O)OC(C)(C)C)c1nnc(C)n1-2 [NCGC00250412-19]	48.5
N#C/C(=C(/N)Sc1ccc(N)cc1)c1ccccc1C(F)(F)F + Cc1sc2c(c1C)C(c1ccc(Cl)cc1)=N[C@@H](CC(=O)OC(C)(C)C)c1nnc(C)n1-2 [NCGC00250412-19]	-146
CCn1c(C(=O)N(C2CC2)C2CC2)cc2c3c(ncn3C)c(Nc3cc(C)n(C)n3)nc21 + Cc1sc2c(c1C)C(c1ccc(Cl)cc1)=N[C@@H](CC(=O)OC(C)(C)C)c1nnc(C)n1-2 [NCGC00250412-19]	76.1
C[C@H]1[C@@H](O)O[C@@H]2O[C@@]3(C)CC[C@H]4[C@H](C)CC[C@@H]1[C@@]24OO3 + Cc1sc2c(c1C)C(c1ccc(Cl)cc1)=N[C@@H](CC(=O)OC(C)(C)C)c1nnc(C)n1-2 [NCGC00250412-19]	-199
Cc1ccccn1.N.[Cl-].[Cl-].[Pt+2] + Cc1sc2c(c1C)C(c1ccc(Cl)cc1)=N[C@@H](CC(=O)OC(C)(C)C)c1nnc(C)n1-2 [NCGC00250412-19]	123
Cn1cnc(=N)c2[nH]cnc21 + Cc1sc2c(c1C)C(c1ccc(Cl)cc1)=N[C@@H](CC(=O)OC(C)(C)C)c1nnc(C)n1-2 [NCGC00250412-19]	-164
CCN(CC)CCOc1ccc(Nc2ncc3cc(-c4c(Cl)cccc4Cl)c(=O)n(C)c3n2)cc1 + Cc1sc2c(c1C)C(c1ccc(Cl)cc1)=N[C@@H](CC(=O)OC(C)(C)C)c1nnc(C)n1-2 [NCGC00250412-19]	-126
Cc1cc(Nc2nc(N[C@@H](C)c3ccc(F)cc3)c(C#N)cc2F)n[nH]1 + Cc1sc2c(c1C)C(c1ccc(Cl)cc1)=N[C@@H](CC(=O)OC(C)(C)C)c1nnc(C)n1-2 [NCGC00250412-19]	-209
COc1ccc2[nH]c([S+]([O-])Cc3ncc(C)c(OC)c3C)nc2c1 (configuration not stated) + Cc1sc2c(c1C)C(c1ccc(Cl)cc1)=N[C@@H](CC(=O)OC(C)(C)C)c1nnc(C)n1-2 [NCGC00250412-19]	45.9
CC(C)CC(=O)Nc1n[nH]c2c1CN(C(=O)C1CCN(C)CC1)C2(C)C + Cc1sc2c(c1C)C(c1ccc(Cl)cc1)=N[C@@H](CC(=O)OC(C)(C)C)c1nnc(C)n1-2 [NCGC00250412-19]	-619
CN[C@@H]1C[C@H]2O[C@@](C)([C@@H]1OC)n1c3ccccc3c3c4c(c5c6ccccc6n2c5c31)C(=O)N[C@H]4O + Cc1sc2c(c1C)C(c1ccc(Cl)cc1)=N[C@@H](CC(=O)OC(C)(C)C)c1nnc(C)n1-2 [NCGC00250412-19]	-378
O=C(O)C(=O)O.[NH-]C1CCCCC1[NH-].[Pt+2] (configuration not stated) + Cc1sc2c(c1C)C(c1ccc(Cl)cc1)=N[C@@H](CC(=O)OC(C)(C)C)c1nnc(C)n1-2 [NCGC00250412-19]	-135
C[C@@H]1[C@@H](C(=O)C[C@H]2O[C@@H]3O[C@]4(C)CC[C@@H]5[C@H](C)CC[C@@H]([C@H]2C)[C@@]35OO4)O[C@@H]2O[C@]3(C)CC[C@H]4[C@H](C)CC[C@@H]1[C@@]24OO3 + Cc1sc2c(c1C)C(c1ccc(Cl)cc1)=N[C@@H](CC(=O)OC(C)(C)C)c1nnc(C)n1-2 [NCGC00250412-19]	-355

Source: the supplement of paper PMC10077471
